# Most compounds without a hit are left out; they make up all but 3.5% or so of the library.
# Pf apPOL inh: Pf-apPOL inhibitors, biochemical, fluorescence; Recombinant Pf-apPOL, molecular beacon fluorescence, 1.5 h; inhibition, % at 10 µM; actives 0.25% (n = 210,000)
# mHTT-CaM PPI inh: mutant huntingtin-calmodulin interaction inhibitors – biochemical, AlphaScreen, primary screen; actives 3.6% (n = 190,000); P42858; inhibition, % at 15 µM; AlphaScreen His-mHTT/GST-CaM binding, luminescence;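 also: 0% = both proteins with DMSO and 100% = one protein alone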
# The depositor's hits bear a star; / = no result shown. Rule as the data show it: active = inhibition above about 50%; inactive = the rest.
SMILES,Pf apPOL inh,mHTT-CaM PPI inh
CC(C)(Oc1ccc(Cl)cc1)C(=O)Nc1nnc(-c2ccsc2)o1,-111.7,43.3
Cc1cc(C)cc(N=c2oc3c(C)ncc(CO)c3cc2C(N)=O)c1,-1.6,1.0
Cc1sc2cc(C(=O)N3CCCCCC3)[nH]c2c1CN1CCOCC1,-3.1,58.8*
c1cncc(C(N2CCOCC2)N2CCOCC2)c1,-0.6,0.0
Cc1cccc(CC(=O)N2CCc3c(c(C(=O)NCc4ccc(Cl)cc4)nn3C)C2)c1,-12.4,58.9*
COCCN=C1Nc2ccccc2NC12CCCN(C(=O)Nc1ccc(F)cc1F)C2 (stereo unspecified),-4.7,99.8*
CCCCSc1nc2c(c(=O)n1-c1ccc(Br)cc1)SCC2,-5.9,0.0
COc1ccc(N=Cc2ccc(Br)c([N+](=O)[O-])c2)cc1OC,2.4,54.0*
CCN(C(=O)c1ccc2[nH]c3c(c2c1)CN(C(C)=O)CC3)c1cccc(C)c1,-3.8,84.2*
Cc1ccc(-c2nc3ccccc3s2)cc1NC(=O)c1ccco1,-7.2,-0.4
COc1cc(SC)ccc1C(=O)Nc1ccc2c(c1)OC(C)(C)O2,-0.3,1.6
Cc1ccc(C(=O)Nc2nnc3ccccn23)s1,-10.0,91.3*
O=S(=O)(Cc1ccc2nonc2c1)c1ccc(C(F)(F)F)cn1,-5.3,/
O=C(Nc1nc2c(s1)CN(S(=O)(=O)C=Cc1ccccc1)CC2)c1cnccn1,24.4,71.0*
CC(=O)c1cccc(NC(=O)c2ccc(-c3ccccc3)cc2)c1,-3.6,7.1
CCCN1CCC(=O)N([C@H](CSc2ccc(C)cc2)c2ccccc2)CC1,-2.3,6.5
COc1cc(OC)c2c(-c3ccccc3)cc(=O)oc2c1C(CC(=O)N1CCN(c2ccccc2)CC1)c1ccc(N(C)C)cc1 (stereo unspecified),-6.9,58.5*
Brc1ccc2c(c1)OCCOCCOc1ccc(Br)cc1OCCO2,1.9,-12.0
C=CCn1c(=O)c2c(ncn2CC)n(-c2ccc(Cl)cc2)c1=O,-0.2,0.5
CN(CC(=O)NC1CCCC1)S(=O)(=O)c1ccc2[nH]c3c(c2c1)CCCC3,-5.6,17.8
COc1ccc(OC)c(C=C2Oc3cc(OC(=O)c4cc(OC)c(OC)c(OC)c4)ccc3C2=O)c1,-4.5,5.5
CC1=NN(c2ccccc2)C(=O)/C1=C/c1ccc(Oc2ccc([N+](=O)[O-])cc2[N+](=O)[O-])cc1,0.5,52.0*
Cc1cccc(N2CCN(C(=O)c3cn4c(n3)CCCC4)CC2)c1C,0.0,54.0*
COCCn1c(CC2CCN(S(=O)(=O)c3ccc4c(c3)CCC4)C2)nc2cccnc21 (stereo unspecified),7.2,15.3
O=C(CC1CCN(C(=O)C2CCCCC2)CC1)NCCc1c[nH]c2ccc(Cl)cc12,-2.8,100.0*
SMILES,Pf apPOL inh,mHTT-CaM PPI inh
O=[N+]([O-])c1ccc(Cl)c(Nc2nc3nonc3nc2Nc2cc([N+](=O)[O-])ccc2Cl)c1,/,98.3*
CC(=O)c1ccc(NC(=O)/C(=C/c2ccccc2)NC(=O)c2ccc(Br)o2)cc1,-5.1,13.8
COc1ccc(C(C)=O)cc1CSc1nc(NCC2CCCO2)c2ccccc2n1 (stereo unspecified),-5.0,24.0
Cc1oc(C2CCN(C(=O)Cc3cccs3)CC2)nc1C(=O)N1CCCCC1,1.0,9.8
COc1ccc(NC(=O)C2CCCN(C(=O)c3cccc(Cl)c3)C2)cc1OC (stereo unspecified),-1.7,30.9
Cc1ccc(C2=NN(C(=O)CN3CCC(C(N)=O)CC3)C(c3ccc(C)cc3)C2)cc1 (stereo unspecified),-8.7,57.2*
CCOCC(=O)N1CCC(n2c(-c3ccc(OC)cc3)nc3cccnc32)C1 (stereo unspecified),-2.0,1.3
Cc1ccc(C(=O)N2CC(CN(C)C)C3(CCOCC3)C2)s1 (stereo unspecified),-3.5,-4.5
O=C(Nc1ccc(-c2cn3ccsc3n2)cc1)c1cnn(-c2ccccc2)n1,-3.6,6.5
COCCN=C1Nc2ccccc2NC12CCCN(C(=O)Cc1ccc(Cl)cc1)C2 (stereo unspecified),-6.6,99.9*
CCC(C)C1NC(=O)NC1=O (stereo unspecified),2.5,4.9
Cc1cccc2c1[nH]c1nc(NN)nnc12,-0.6,66.5*
FC(F)(F)c1cccc(N2CCC(c3ccccc3)=N2)c1,0.5,-124.0
CCCn1cc2c3c(cccc31)CN(C(=O)c1ccccc1)CC2,-2.6,70.1*
Cc1ccc(-n2cc(-c3ccc4c(c3)OCO4)[nH]c2=O)cc1,1.0,70.0*
O=C(CN1CCOCC1)N1CCCC2(C1)Nc1ccccc1NC2=NCc1ccccc1 (stereo unspecified),-8.2,91.5*
COc1ccc(C(C[N+](=O)[O-])Sc2cccc3cccnc23)cc1 (stereo unspecified),-4.2,100.0*
Cc1ccc(C(=O)N2CCCC(C)(C(=O)NCc3ccc(F)cc3)C2)cc1 (stereo unspecified),-3.8,17.0
COc1ccc(Br)cc1/C=C/c1ccc2cccc(O)c2n1,-5.4,45.0
Cc1oc(C2CCN(C(=O)Cc3ccsc3)CC2)nc1C(=O)N1CCSCC1,-5.2,1.8
CCCc1nc2cccnc2n1C1CCN(S(=O)(=O)c2ccccc2)C1 (stereo unspecified),-0.8,-0.1
O=C(Nc1cccc([N+](=O)[O-])c1)c1cc([N+](=O)[O-])cc2c1-c1ccc([N+](=O)[O-])cc1C2=O,2.3,3.0
CCCCNC(=O)C1CCCN(c2nc3c(s2)c(C)nn3-c2ccc(C)cc2)C1 (stereo unspecified),4.4,5.5
Cc1c(C#N)c(N)n(Cc2ccco2)c1C,/,9.2
CC(C)C[C@@H](CSc1ccc(Br)cc1)N1CCN(CCc2ccccc2)CCC1=O,-4.8,19.4
SMILES,Pf apPOL inh,mHTT-CaM PPI inh
Cc1ccc(C)c(S(=O)(=O)N2CCC(c3noc(-c4cccc(F)c4)n3)CC2)c1,-3.2,-35.0
Cc1ccccc1CN1CCCN(c2ncccc2-c2nc(C(C)C)no2)CC1,-2.4,-66.5
Cn1c(SCC(=O)Nc2ccc(F)cc2)nnc1-c1ccc(C(C)(C)C)cc1,-3.1,2.5
COc1ccccc1Nc1ncc(-c2cccs2)s1,-0.5,25.0
O=C(COc1ccccc1F)NCCn1nc(-c2ccco2)ccc1=O,-2.4,2.1
OC(C#CC1CC1)c1ccco1 (stereo unspecified),-7.8,100.2*
Cc1ccc(C(O)C#CC(O)(c2ccccc2)c2ccccc2)o1 (stereo unspecified),-9.4,57.5*
Cc1ccc2nc(/C(C#N)=C/c3cc([N+](=O)[O-])ccc3O)[nH]c2c1,-4.4,4.4
COc1ccccc1C(=O)Nc1cnc(N2CCCC2)nc1,-1.9,-2.8
CCOC(=O)c1cnc2nc(C)ccc2c1Nc1ccc(Cl)cc1,-8.4,65.7*
Cc1ccccc1C(=O)NCC(C)CN(C)C (stereo unspecified),-3.8,-2.3
O=C(Nc1cnc(-c2cccc(Cl)c2)nc1)c1ccccn1,-0.7,-6.2
COc1cc(C2C(C(=O)Nc3ccccc3)=C(C)Nc3nnnn32)ccc1OCc1ccccc1 (stereo unspecified),1.6,35.0
Cc1cccc(NC(c2ccccc2F)c2ccc3ccc(C)nc3c2O)n1 (stereo unspecified),-3.8,71.0*
Cc1ccc(OCC(O)CNC(C)(C)C)cc1C (stereo unspecified),0.1,0.3
CN(C)c1ccc(-c2c([C@H]3[C@@H]4C=CCC[C@@]4(C)C(=O)N3Cc3ccccc3)ccc3ccccc23)cc1,-5.4,50.0
Cc1ccc(Cl)cc1N1CCN(CCNC(=O)c2csc3c2CCCC3)CC1,0.4,30.0
COc1ccc(-c2[nH]n(-c3nc4ccccc4s3)c(=O)c2C=NCC2CCCO2)cc1 (stereo unspecified),-2.3,45.0
O=S(=O)(Nc1nc2n(n1)C(c1ccccc1)C=C(c1ccc(Cl)cc1)N2)c1ccccc1 (stereo unspecified),-3.0,5.0
